# Test results as given in article PMC5540273 (PLoS ONE, 2017).
# Tested on: WNK3
# Conditions: concentration: 1 μM, replicates: in singlicate; n = 1
# 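Further: KINOMEscan kinase panel screen.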
row,Structure (SMILES),%Inh
1,COc1cc(Nc2nccc(N3CCC(NC(=O)C4COc5ccccc5O4)C3)n2)cc(OC)c1OC (stereo not shown) [GSK1379761],46%
2,Cc1c(Cn2c(C)nn3c(=O)cc(N4CCO[C@H](C)C4)nc23)cccc1C(F)(F)F [GSK2373690],20%
3,COc1ccc(-n2cnc3c(N)ncnc32)cc1 [SKF-97236],0%
4,Nc1nc(-c2ccccc2F)c(-c2ccnc3ccccc23)s1 [GW560459],35%
5,O=C(Nc1n[nH]c2cc(-c3ccccc3F)ccc12)C1CC1 [SB-733371],0%
6,Cc1nnc(-c2ccc3ncn(-c4ccc(S(C)=O)cc4)c3c2)o1 (stereo not shown),0%
7,CCn1c(-c2ccoc2)nc2cnccc21 [SB-733887],19%
8,CCC(=O)c1c(-c2ccccc2)c2cc(Cl)ccc2c(=O)n1Cc1cc(S(C)(=O)=O)n(CC(F)F)n1,0%
9,FC(F)(F)c1ccc(-c2ncn(CCCN3CCOCC3)c2-c2ccncc2)cc1 [SB-217780],15%
10,COc1ccc(CNC(=O)NC2CCN(c3ccnc(Nc4ccc(F)cc4)n3)C2)cc1 (stereo not shown) [GSK1379706],49%
11,COc1cc2ncn(-c3cc(OCc4ccncc4Br)c(C(N)=O)s3)c2cc1OC [GW854278],64%
12,COC(=O)c1c(-c2ccccc2)c2cc(C)ccc2c(=O)n1Cc1ccccc1,0%
13,COc1ccc(-c2coc3ccc(-c4nnc(SCc5cccc(C#N)c5)o4)cc23)cc1,0%
14,Cc1ccc(-c2ccc3c(ccc4sc5c(c43)NC[C@@H](C)N=C5N(C)C)n2)cn1,0%
15,O=c1cc(N2CCOCC2)nc2n(Cc3ccc(F)c(Cl)c3)ccn12 [GSK2297099],5%
16,COc1cc2ncn(-c3cc(OCCCc4ccccc4)c(C(N)=O)s3)c2cc1OC [GSK205189],0%
17,CN1C(=O)C(Nc2cc(Cl)c(O)c(Cl)c2)=C(c2ccc(Cl)cc2)C1=O [SB-404321],0%
18,CCC(=O)c1c(-c2ccccc2)c2cc(Cl)ccc2c(=O)n1Cc1cc(C(=O)NC2CC2)n(C)n1,0%
19,O=C1NC(=O)C(c2ccccc2)=C1Nc1cccc(O)c1 [SB-390534],0%

row,Structure (SMILES),%Inh
1,COc1cc2nccc(Nc3cccc(Oc4ccccc4)c3)c2cc1OC.Cl [GW284543],10%
2,Cc1nn2c(=O)cc(N3CCOCC3)nc2n1Cc1cccc(Cl)c1Cl [GSK2342769],13%
3,O=C(Nc1n[nH]c2nc(-c3ccccc3)c(Cl)cc12)C1CC1 [SB-734909],7%
4,Cl.NS(=O)(=O)c1cccc(Nc2cc(-c3ccc(F)cc3)n[nH]2)c1 [GW824645],25%
5,Cc1cc(Nc2nc(-c3cccc(C)n3)nc3ccccc23)ccn1 [GW872411],0%
6,Nc1n[nH]c2nnc(-c3ccccc3)c(-c3ccccc3)c12 [GW554060],18%
7,CCC(=O)c1c(-c2ccccc2)c2cc(Cl)ccc2c(=O)n1Cc1ccc(C(=O)O)cc1,0%
8,Nc1ncnc2c1ncn2-c1cccc(F)c1 [SKF-97560],0%
9,Cl.c1ccc(Cn2cnc3cc(Nc4ncnc5ccccc45)ccc32)cc1 [GW272142],35%
10,COc1cc2nccc(Nc3ccc(OCc4ccc(NC(C)=O)cc4)cc3)c2cc1OC.Cl [GW440135],39%
11,CCS(=O)(=O)c1ccc(OC)c(Nc2ncc(-c3ccc(F)cc3)o2)c1.Cl [GW591947],21%
12,Cc1cccc(-c2nc(Nc3ccc4c(cnn4C)c3)c3ccccc3n2)n1 [GW876731],21%
13,CCS(=O)c1ccc(-c2coc3ccc(-c4nnc(C)o4)cc23)cc1 (stereo not shown),0%
14,Cc1cccc(-c2cc(-c3c[nH]nc3-c3ccccn3)ccn2)c1 [GW679395],36%
15,COc1cccc(-n2cnc3c(N)ncnc32)c1 [SKF-97416],38%
16,CCC(=O)c1c(-c2ccccc2)c2cc(Cl)ccc2c(=O)n1Cc1cc(S(C)(=O)=O)n(CC(N)=O)n1,0%
17,CCCC(=O)Nc1n[nH]c2ncc(-c3cccc4ccccc34)cc12 [SB-642057],0%
18,Cc1nc(N(C)[C@H]2CN(C(=O)CC#N)CC[C@H]2C)c2cc[nH]c2n1,0%
